The text below walks through data of PubChem BioAssay (NCI).

About 79,000 compounds went through this panel and 15% of them were active in at least one assay; those are over-represented in the sample as a whole. A number with no mark means an inactive call. The source made the active and inactive calls. Rule as the data show it: active = growth inhibition above about 70%; inactive = the rest.

Assay [1] is described as follows: NCI Yeast Anticancer Drug Screen. Data for the rad50 strain (AID 155).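 Also: 0% = growth of vehicle-only cultures of the same strain.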 The conditions noted are these: S. cerevisiae rad50 strain growth inhibition; at 50.0 µM; hits give high values. The method in brief: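 Inhibition values express reduced yeast growth in compound-treated cultures relative to vehicle-treated controls.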
Assay [2] is described as follows: NCI Yeast Anticancer Drug Screen. Data for the mec2-1 strain (AID 157). The conditions noted are these: S. cerevisiae mec2-1 strain, at 50.0 µM, hits give high values. The procedure, abridged:
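Strain: mec2-1 (DNA repair/cell cycle alteration). Compound exposure, then growth measured; inhibition expressed relative to vehicle.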

The nature of assay [3]: NCI Yeast Anticancer Drug Screen. Data for the sgs1 mgt1 strain (AID 161).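 Also: 0% = growth of cultures given vehicle only.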 The conditions noted are these: S. cerevisiae sgs1 mgt1 strain, at 50.0 µM, hits give high values. The method in brief:
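Genetically altered yeast, compound exposure, growth inhibition relative to vehicle.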

Assay [4] in a line: NCI Yeast Anticancer Drug Screen. Data for the cln2 rad14 strain (AID 165).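 Also: 0% = growth equal to vehicle treated cultures.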 The conditions noted are these: S. cerevisiae cln2 rad14 strain, at 50.0 µM, hits give high values. The method in brief: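 Compounds are applied to the cln2 rad14 yeast strain, and growth is then compared with that of vehicle-treated cultures to give inhibition.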
Assay [5] can be described thus: NCI Yeast Anticancer Drug Screen. Data for the bub3 strain (AID 167). The conditions noted are these: S. cerevisiae bub3 mutant strain, at 50.0 µM, hits give high values. The procedure, abridged:
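Steps: expose the mutant yeast strain to compound; grow alongside vehicle-treated cultures; measure growth; express inhibition against the vehicle cultures.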

Assay [6] is described as follows: NCI Yeast Anticancer Drug Screen. Data for the mlh1 rad18 strain (AID 175). The settings on record: S. cerevisiae mlh1 rad18 strain growth inhibition; at 50.0 µM; hits give high values. The method in brief: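 Read-out is yeast growth inhibition, calculated against vehicle-only controls. The compound was applied to a strain engineered with DNA damage repair alterations.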

In the case of `CCOC(=O)Cc1nc2ccccc2[nH]c1=O`, the growth inhibition is 25% in assay [1]; -11.7% in assay [2]; 1.25% in assay [3]; 0.35% in assay [4]; -6.35% in assay [5]; -17.2% in assay [6].
For `O=C(O)C1CC(Cl)C(Cl)CC1C(=O)O` (stereo unspecified), the growth inhibition in assay [1] was -2.9%; in assay [2], -27.1%; in assay [3], 0.85%; in assay [4], 0.2%; in assay [5], -19.2%; in assay [6], -5.1%.
As to `Cc1nnc(Nc2ccc(Cl)c(Cl)c2)s1`, the growth inhibition in assay [1] is -6.95%; in assay [2], -20%; in assay [3], 26.8%; in assay [4], 12.3%; in assay [5], 11.3%; in assay [6], 4.75%.
Consider `O=C(O)c1ccc(Cl)c(N=C/C=C/c2ccccc2)c1`, for which the growth inhibition was 1.85% in assay [1]; -37.5% in assay [2]; 6.6% in assay [3]; -15.3% in assay [4]; 3.45% in assay [5]; -6.9% in assay [6].
Regarding `CC(=O)CC(=O)NC1CCCC1`, the growth inhibition was -25.8% in assay [1]; -38.6% in assay [2]; -33% in assay [3]; -3.5% in assay [4]; -50% in assay [5]; -13.9% in assay [6].
On to `COc1cccc2c1C(=O)c1c(O)c3c(c(O)c1C2=O)CC(O)(C(C)=O)CC3OC1CC(NC(=O)C(CCCCN)NC(=O)C(N)CCN)C(O)C(C)O1` (stereo unspecified), for which the growth inhibition in assay [1] was 9.1%; in assay [2], -1.15%; in assay [3], -0.5%; in assay [4] it was 12.8%; in assay [5], 15.9%; in assay [6] it was 14.6%.
On to `COc1cccc(Cc2cncc3c(O)c(OC)ccc23)c1O`, for which the growth inhibition was 2.3% in assay [1]; -6.4% in assay [2]; -8.05% in assay [3]; 3% in assay [4]; -1.9% in assay [5]; 9.95% in assay [6].
With `CCCCN(C)CCNc1cc(C)nc(Nc2nc3ccc(Cl)cc3[nH]2)n1`, the growth inhibition in assay [1] is 90% (active); in assay [2], 96.2% (active); in assay [3] it was 74.9% (active); in assay [4], 96.6% (active); in assay [5], 97.9% (active); in assay [6] it was 96.2% (active).
On to `CC(CO)(CO)Nc1ncnc2ccccc12`, for which the growth inhibition in assay [1] is -4.5%; in assay [2], -12%; in assay [3] it was -30.9%; in assay [4], -26.4%; in assay [5] it was -36.9%; in assay [6] it was 9.7%.
On to `COC(=O)C[C@H]1CCC2(OCCO2)[C@]1(C)C(=O)OC`, for which the growth inhibition in assay [1] is -10.7%; in assay [2], -11.6%; in assay [3] it was -11.2%; in assay [4] it was -23.4%; in assay [5], -6.9%; in assay [6], -27.1%.
With `CCOC(=O)C1Cc2ccccc2OC1=O` (stereo unspecified), the growth inhibition in assay [1] was -9.4%; in assay [2], -15.2%; in assay [3], 20.4%; in assay [4] it was 12.8%; in assay [5], 9.55%; in assay [6] it was 3.85%.
For the compound `O=C(O)C1CSC2(CCCC2)N1` (stereo unspecified), the growth inhibition in assay [1] is 16.6%; in assay [2], 4.15%; in assay [3] it was 12.1%; in assay [4], 4.35%; in assay [5], 5.7%; in assay [6] it was -1.6%.
Turning to `O=C1c2ccccc2C(=O)N1c1cccc2ccccc12`, the growth inhibition in assay [1] was 51.4%; in assay [2] it was 8.2%; in assay [3], 26.6%; in assay [4] it was -19.4%; in assay [5] it was 55.7%; in assay [6], 62%.
`NC(CSc1nc2ccccn2c1[N+](=O)[O-])C(=O)O` (stereo unspecified): the growth inhibition is -26.1% in assay [1]; -40.8% in assay [2]; -30.1% in assay [3]; 5.25% in assay [4]; 8.25% in assay [5]; -18% in assay [6].
Regarding `CC1(C)OC2CC(=O)OCC23C1CC(=O)C1(C)C3CCC2(C)C(c3ccoc3)OC(=O)C3OC321` (stereo unspecified), the growth inhibition in assay [1] was -7.65%; in assay [2], 1.4%; in assay [3] it was -0.55%; in assay [4] it was 10.1%; in assay [5], 8.7%; in assay [6] it was 18.5%.
In the case of `Clc1c2c(nc3ccccc13)CCCC2`, the growth inhibition in assay [1] is 19.3%; in assay [2], 50.9%; in assay [3], 49.4%; in assay [4] it was -37%; in assay [5], 7.65%; in assay [6], 8.05%.
Regarding `Nc1ccccc1CCO`, the growth inhibition was 14.5% in assay [1]; -6.75% in assay [2]; 30.9% in assay [3]; 13.2% in assay [4]; -5.8% in assay [5]; 19.5% in assay [6].
Consider `COc1ccc(C2OC(C)C(C)O2)cc1` (stereo unspecified), for which the growth inhibition in assay [1] is -9.3%; in assay [2], 10.4%; in assay [3], -1.5%; in assay [4], -42.6%; in assay [5] it was -8.35%; in assay [6] it was -8%.
On to `COC(=O)CCC(=O)Nc1cc(Cl)ccc1Cl`, for which the growth inhibition in assay [1] was -2.35%; in assay [2] it was -16.1%; in assay [3], -0.35%; in assay [4] it was 6.45%; in assay [5], -4.15%; in assay [6], 6.3%.
As to `Nc1ccc(S(=O)(=O)Nc2ccccn2)cc1`, the growth inhibition in assay [1] was -2.2%; in assay [2], 8.55%; in assay [3], -13.1%; in assay [4], -41.4%; in assay [5], -20.2%; in assay [6] it was -17.4%.
`Cc1ccc(SC(=O)Cc2ccc([N+](=O)[O-])cc2)cc1`: the growth inhibition in assay [1] is 96.6% (active); in assay [2], 98% (active); in assay [3], 98.2% (active); in assay [4], 88.3% (active); in assay [5], 96.2% (active); in assay [6], 96.8% (active).
